“And” between values parts separate entries of the source, which are not always exact repeats. Equal entries are not always repeated. About 79,000 compounds went through this panel and 15% of them were active in at least one assay; those are over-represented in the sample as a whole. No stated cut-off is given here; in the data, active means growth inhibition above about 70%; inactive means the rest.
Key:
[1] = NCI Yeast Anticancer Drug Screen. Data for the rad50 strain (AID 155);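 further: 0% = growth of vehicle-only cultures of the same strain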; conditions: S. cerevisiae rad50 strain growth inhibition; at 50.0 µM; stronger effect = higher value
How it was run: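 Vehicle-treated cultures provide the reference for the growth inhibition reported for compound-exposed, repair-deficient yeast.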

[2] = NCI Yeast Anticancer Drug Screen. Data for the mec2-1 strain (AID 157); conditions: S. cerevisiae mec2-1 strain, at 50.0 µM, stronger effect = higher value
How it was run: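 Each compound was tested on mec2-1 yeast, a strain altered in DNA damage repair or cell cycle control. Growth inhibition is reported relative to vehicle.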

[3] = NCI Yeast Anticancer Drug Screen. Data for the sgs1 mgt1 strain (AID 161);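 further: 0% = growth of cultures given vehicle only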; conditions: S. cerevisiae sgs1 mgt1 strain, at 50.0 µM, stronger effect = higher value
How it was run: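 Inhibition of yeast growth, normalised to vehicle-treated controls, is reported for a strain bearing genetic alterations in DNA damage repair.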

[4] = NCI Yeast Anticancer Drug Screen. Data for the cln2 rad14 strain (AID 165);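 further: 0% = growth equal to vehicle treated cultures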; conditions: S. cerevisiae cln2 rad14 strain, at 50.0 µM, stronger effect = higher value
How it was run: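 Test compounds were added to cln2 rad14 yeast cultures; inhibition of growth was then determined by comparison with vehicle treatment.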

[5] = NCI Yeast Anticancer Drug Screen. Data for the bub3 strain (AID 167); conditions: S. cerevisiae bub3 mutant strain, at 50.0 µM, stronger effect = higher value
How it was run: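 Mutant yeast screening strain plus compound; vehicle-treated cultures serve as the 0% inhibition reference.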

[6] = NCI Yeast Anticancer Drug Screen. Data for the mlh1 rad18 strain (AID 175); conditions: S. cerevisiae mlh1 rad18 strain growth inhibition; at 50.0 µM; stronger effect = higher value
How it was run: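 Inhibition values reflect reduced growth of mutant yeast versus vehicle-treated controls following compound exposure; the mutations affect DNA damage repair.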

Measured: growth inhibition

OC[P+](CO)(CO)CO
inactive: [1] -2.8% | [2] 1.05% | [3] -8.15% | [4] -24.9% | [5] 14.7% | [6] -5.9%

O=C(O)[C@@H](Cl)[C@@H](Cl)C(=O)O
inactive: [1] 30.7% | [2] -11.4% | [3] 22.9% | [4] 6.7% | [5] 9.55% | [6] 17.9%

O=C(O)C(=O)O.[Ti].[c-]1[c-][c-][cH-][c-]1.[c-]1[c-][c-][cH-][c-]1
inactive: [1] 23.9% | [2] 14.9% | [3] 29.6% | [4] -54.7% | [5] 24% | [6] 29.7%

N.N.N.N.N.N.[I-].[Os]
inactive: [1] 23.5% | [2] 1.45% | [3] 5.4% | [4] 7.6% | [5] 1.25% | [6] -2%

Cc1cc(N(CCCl)CCCl)ccc1C=Nc1ccc(F)cc1[N+](=O)[O-]
inactive: [1] 4.3% | [2] 3.1% | [3] 2.65% | [4] 1.65% | [5] -8.45% | [6] 18.7%

CN(C)CCNC(=O)c1cc(COC(=O)N(CCCl)CCCl)ccc1[N+](=O)[O-]
inactive: [1] 38.2% | [2] 36.9% | [3] 56.1% | [4] 28.1% | [5] 35.8% | [6] 56.8%

O=C1CC(c2ccccc2)n2cccc21 (centres undefined)
inactive: [1] 8.1% | [2] 2.2% | [3] 4.85% | [4] 24.8% | [5] -8.95% | [6] -27.8%

O=C(CC(=O)C(F)(F)F)c1cccs1.[Fe]
inactive: [1] 22.1% and 27.1% | [2] 34.8% and 30.1% | [3] 33.2% and 28.4% | [4] 11.2% and 10.8% | [5] 20.9% and 21.2% | [6] 48.2% and 42.5%

CC(F)C(N)C(=O)O (centres undefined)
inactive: [1] -7.9% | [2] -3.65% | [3] -7.75% | [4] -1.7% | [5] -0.1% | [6] -11.9%

CCCCOP(=O)(CCCC)OCCCC.CCCCOP(=O)(CCCC)OCCCC.CCCCOP(=O)(CCCC)OCCCC.CCCCOP(=O)(CCCC)OCCCC.O.O.[Co+2].[O-][Cl+3]([O-])([O-])O
inactive: [1] 25.4% | [2] 5.55% | [3] 7.35% | [4] 17.6% | [5] 19.8% | [6] 5.8%

COc1ccc(-c2c[se]c(=S)s2)cc1
inactive: [1] 24.1% | [2] 10.8% | [3] -7.35% | [4] -33.5% | [5] 4.2% | [6] 11.3%

CSC(SC)P(=O)(Oc1ccccc1)Oc1ccccc1
inactive: [1] -10.4% | [2] 2.85% | [3] 1.4% | [4] 4.45% | [5] 8.7% | [6] 10.6%

C1CSCCO1.[Cu+2].[O-][Cl+3]([O-])([O-])O
inactive: [1] -7.6% | [2] -10.6% | [3] -0.4% | [4] -36.8% | [5] -37% | [6] -13.8%

Cc1ccc(C2=CCNCC2)cc1
inactive: [1] -9.45% | [2] -24.3% | [3] -4.3% | [4] 6.75% | [5] -12% | [6] -2.65%

O=C(CCC(=O)Oc1ccc(S(=O)(=O)F)cc1)Oc1ccc(S(=O)(=O)F)cc1
inactive: [1] 49.1% | [2] 15.3% | [3] 44.3% | [4] 26.1% | [5] 7.65% | [6] 9.8%

CC(=O)C1C=NCCN=CC(C(C)=O)C(C)=NCCCN=C1C.[Ni] (centres undefined)
inactive: [1] 10.7% | [2] 4.3% | [3] 14.4% | [4] -2.2% | [5] 8.7% | [6] 18.5%

CC([NH-])C(C)[NH-].CC([NH-])C(C)[NH-].CC([NH-])C(C)[NH-].[Cr+6] (centres undefined)
inactive: [1] 9.9% | [2] 22.8% | [3] 10.7% | [4] 2% | [5] 1.9% | [6] 8.15%

COc1ccc2c(c1)-c1c(ccc(OC)c1OC(=O)C(=O)c1ccccc1)CC(Cl)N(C)CC2.[O]=[Cr](=[O])([OH])[OH] (centres undefined)
inactive: [1] -18.3% | [2] -0.55% | [3] -19.5% | [4] -17% | [5] -1.3% | [6] -1.25%

c1ccc(C2=NCN3CC23c2ccccc2)cc1 (centres undefined)
inactive: [1] -3.6% | [2] 2.2% | [3] 14.4% | [4] 13.4% | [5] -48.8% | [6] 3.45%

O.[Co].[NH2-].[NH2-].[NH2-].[NH2-].[NH2-]
inactive: [1] 27.9% | [2] -27.1% | [3] 36.2% | [4] 12.8% | [5] 24.2% | [6] 33.4%

CCCCC(CC)COP(OCC(CC)CCCC)OCC(CC)CCCC.[Cl][Sn][Cl] (centres undefined)
inactive: [1] -8.1% | [2] 16.1% | [3] 14.9% | [4] -10.4% | [5] -6.2% | [6] 21%

NNC(=S)S
inactive: [1] 27.9% and -11.3% and -7.8% | [2] 26.1% and -14.6% and -8.5% | [3] 6.1% and -1.65% and -21.6% | [4] 22.2% and -24.2% and -21.7% | [5] 26.2% and 9.35% and -27% | [6] 5.3% and -2.15% and -45.4%

CCN(CC)C(=O)CCN1CC1
inactive: [1] 10.4% | [2] -0.65% | [3] 12.3% | [4] 19.5% | [5] 5.1% | [6] -1.25%

CSc1nsc(-c2ccccc2)[s+]1
inactive: [1] 13% | [2] -11.6% | [3] 2.95% | [4] -74.5% | [5] -9.2% | [6] 18%

[CH3][Sn]1([CH3])[c]2ccccc2Oc2cccc[c]21
inactive: [1] -11.9% | [2] 1.65% | [3] 4.7% | [4] -1.2% | [5] 33.5% | [6] -17.6%

NC(=O)C(Cl)(Cl)Cl
inactive: [1] -6.6% | [2] 9.25% | [3] 6.1% | [4] 4.95% | [5] -5.65% | [6] 12.4%

O=C(O)CC(=O)O.[Co+2].[NH-]CC(=O)O.[NH-]CC(=O)O
inactive: [1] 15.4% | [2] -6.65% | [3] 10.2% | [4] 0.8% | [5] -0.9% | [6] -15.9%

NNC(=O)c1ccc(N)cc1
inactive: [1] -12.1% | [2] -9.75% | [3] -8.3% | [4] 6.05% | [5] 4.75% | [6] 7.1%

C1CN2CN3CCN(CN1C3)C2
inactive: [1] 13.1% | [2] 12.2% | [3] 20.9% | [4] 33.2% | [5] 10.2% | [6] 13.8%

CC(C)(C)NC(=O)CCl
inactive: [1] -9.6% | [2] -1.35% | [3] -6.1% | [4] -10.2% | [5] 7.45% | [6] -7.85%

Cc1cc(C)n(-c2nc3ccccc3c(=O)n2-c2ccccc2)n1
inactive: [1] -2.9% | [2] -2.75% | [3] -14.5% | [4] 0.4% | [5] -7.75% | [6] -16.9%

C1CC[N-]CC1.C1CC[N-]CC1.[Cl][Pd][Cl]
inactive: [1] 1.25% | [2] 8.8% | [3] 13% | [4] -23.6% | [5] 10.8% | [6] 15.4%

CCOc1ccc(OCC)c(C(O)C(C)NC(C)C)c1 (centres undefined)
inactive: [1] -0.55% | [2] 9.1% | [3] 6% | [4] 0.1% | [5] -3.6% | [6] -10.2%

CC1(CCl)COP(=O)(NN)OC1 (centres undefined)
inactive: [1] 3.95% | [2] -3.15% | [3] -3.85% | [4] -28.7% | [5] 12% | [6] 5.35%

CCn1/c(=N\N=O)sc2ccccc21
inactive: [1] -4.1% | [2] 6.05% | [3] -4.2% | [4] -23.9% | [5] -35.3% | [6] 3.6%

NC(N)=NCCN=C(N)N
inactive: [1] -2.7% | [2] -30.1% | [3] -29.6% | [4] -24.1% | [5] -53.2% | [6] -9.15%

OP(=S)(OCc1ccccc1)OCc1ccccc1
inactive: [1] 18.9% | [2] 19.6% | [3] 5.95% | [4] -13.8% | [5] 17.9% | [6] 4.55%

CCC[C@H]1CCCCN1
inactive: [1] 27.1% | [2] 12.7% | [3] 23.4% | [4] 18.9% | [5] -13% | [6] 3.6%

O=C1NC(=O)C(CCC(=O)c2ccc3ccccc3c2)C(=O)N1
inactive: [1] -29.1% | [2] -22.8% | [3] -57.6% | [4] -10.8% | [5] -34.8% | [6] -25.8%

Reference: PubChem BioAssay (NCI)
